KCNQ2 enhance – potentiators of rat KCNQ2 potassium channel; O88943; CHO-K1 KCNQ2, FluxOR thallium flux fluorescence; hits give high values; B-score at 10 µM; hit rate 0.54% among 310,000;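 active means fluorescence ratio B-score at least 3 SD of library B-scores, with initial fluorescence B-score within 3 of them, cut at about 5.3 in these data; same plate scores as AID 2156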;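 further: B-score of peak minus minimum over baseline fluorescence ratio after K+ and Tl+ stimulus; positive B-score means potentiation of KCNQ2 with more thallium influx and brighter signal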
KCNQ2 block – inhibitors of rat KCNQ2 potassium channel | hit rate 1.1% among 310,000 | B-score at 10 µM | CHO-K1 KCNQ2, FluxOR thallium flux, 20 min; hits give low values | O88943 | AID 2156;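 active means fluorescence ratio B-score at most minus 3 library SDs, with starting brightness B-score within 2 library SDs, cut at about -5.5 in these data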
KCNQ2 block conf – confirmation of rat KCNQ2 potassium channel inhibitors; shares compounds with KCNQ2 block; KCNQ2-expressing cells, thallium flux, inhibition; hits give low values; activity change, negative = inhibition, % at 10 µM; hit rate 57% among 1,000; AID 493025;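 further: 0% = vehicle wells and values are ratio percent relative to vehicle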
KCNQ1 spec – KCNQ2 inhibitor that also affects human KCNQ1 channel; activity change, negative = inhibition, % at 10 µM; KCNQ1-expressing cells, FluxOR thallium flux fluorescence; hits give low values; hit rate 15% among 1,000; shares compounds with KCNQ2 block;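 active means activity change at least 3 SD of negative controls below their mean in both duplicate wells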;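 further: CHO cells stably transfected with KCNQ1 and depolarized by potassium stimulus; peak minus minimum fluorescence over baseline after thallium addition; 0% = vehicle negative control and -100% = blank without thallium stimulus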
Target sequence (P51787 whole entry, looked up): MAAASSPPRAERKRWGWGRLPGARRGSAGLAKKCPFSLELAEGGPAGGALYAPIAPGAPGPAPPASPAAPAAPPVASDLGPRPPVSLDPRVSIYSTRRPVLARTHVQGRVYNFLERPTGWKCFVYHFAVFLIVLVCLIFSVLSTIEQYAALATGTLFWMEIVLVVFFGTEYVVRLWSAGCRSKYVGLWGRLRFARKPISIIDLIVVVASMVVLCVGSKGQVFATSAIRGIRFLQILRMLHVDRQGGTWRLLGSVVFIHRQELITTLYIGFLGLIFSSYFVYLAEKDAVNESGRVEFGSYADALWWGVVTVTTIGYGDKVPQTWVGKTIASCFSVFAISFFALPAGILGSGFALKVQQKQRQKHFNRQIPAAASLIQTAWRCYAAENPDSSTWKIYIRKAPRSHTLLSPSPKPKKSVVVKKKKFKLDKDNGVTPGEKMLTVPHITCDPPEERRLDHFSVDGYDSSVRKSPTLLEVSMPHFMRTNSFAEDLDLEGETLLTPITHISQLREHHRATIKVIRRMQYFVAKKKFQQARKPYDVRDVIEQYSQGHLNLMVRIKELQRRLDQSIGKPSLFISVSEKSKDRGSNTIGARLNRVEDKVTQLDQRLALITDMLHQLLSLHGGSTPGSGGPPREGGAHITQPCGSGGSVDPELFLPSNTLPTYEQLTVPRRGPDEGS
CHO parental ctr – counter-screen for KCNQ2 inhibitors: effect in parental CHO cells; shares compounds with KCNQ2 block; thallium flux counter-screen; hits give low values; activity change, % at 10 µM; hit rate 14% among 1,000;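 further: 0% = vehicle negative controls with stimulus buffer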
KCNQ2 patch conf – rat KCNQ2 inhibition confirmed by electrophysiology. hit rate 49% among 550. shares compounds with KCNQ2 block. calls only at 10 µM. AID 588531. KCNQ2-expressing cells, automated patch clamp current
Numbers without * were called inactive. Shown are actives, neighbours in structure and some others; about 1.6% of the full set was active somewhere. Unless noted, how the calls were made is not given here.

Screening CCc1ccc(-c2nc(NC(=S)NC(=O)c3cccs3)sc2C)cc1 returned KCNQ2 enhance 1.69 and KCNQ2 block inactive.
Screening CC(C(=O)NN)c1ccc([N+](=O)[O-])cc1 (stereo not drawn) returned KCNQ2 block inactive.
For O=C(C[n+]1cc(-c2ccc(Cl)cc2)n2c1CCCCC2)c1ccccc1 the results were KCNQ2 block inactive.
For O=C(Oc1c(CN2CCOCC2)cc(Cl)c2cccnc12)c1cccs1 the results were KCNQ2 block inactive.
For CC1=C(C(=O)NCc2ccc3c(c2)OCO3)C2(CCC(C)CC2)OC1=O (stereo not drawn) the results were KCNQ2 enhance -9.37, KCNQ2 block -9.37*, KCNQ2 block conf inactive, KCNQ1 spec inactive and CHO parental ctr inactive.
Screening COc1ccc(C(O)Cn2cc([N+](=O)[O-])nc2C)cc1 (stereo not drawn) returned KCNQ2 block inactive.
CC(C)c1ccc(C2CC(=O)c3cnc(N4CCc5ccccc5C4)nc3C2)cc1 (stereo not drawn) was read as KCNQ2 block inactive.
Screening COc1ccc(OCC(O)CN2CCc3ccccc3C2)cc1 (stereo not drawn) returned KCNQ2 enhance 0.26 and KCNQ2 block inactive.
For CCOc1ccc(CN(C)C(=O)CNC(=O)c2ccc3ccccc3c2)cc1OC the results were KCNQ2 block inactive.
O=C(c1cc(-c2ccco2)on1)N1CCN(C(c2ccccc2)c2ccccc2)CC1 was read as KCNQ2 enhance -7.67, KCNQ2 block -7.67*, KCNQ2 block conf -29.0%*, KCNQ1 spec inactive, CHO parental ctr inactive and KCNQ2 patch conf inactive.
For CC(C(=O)Nc1nccs1)N1C(=O)c2ccccc2S1(=O)=O (stereo not drawn) the results were KCNQ2 enhance 0.65 and KCNQ2 block inactive.
For OCCOCCn1c(C2CCCN2c2nc(-c3ccc(F)cc3)cs2)nc2cc(Cl)c(Cl)cc21 (stereo not drawn) the results were KCNQ2 block inactive.
COc1cc(NC(=O)Cc2cccs2)c(C(=O)O)cc1OC was read as KCNQ2 block inactive.
`CCOC(=O)c1ccc(N2CCN(C(=O)c3ccccc3)CC2)c(NC(=O)c2ccco2)c1` gave KCNQ2 block inactive.
O=S(=O)(NCc1ccccc1)c1ccc(-n2cccn2)cc1 was read as KCNQ2 enhance 0.56 and KCNQ2 block inactive.
For CC(=O)c1cccc(NC(=O)NC2CC(=O)N(c3ccc4c(c3)OCCO4)C2)c1 (stereo not drawn) the results were KCNQ2 block inactive.
`O=C(Nc1cccc(O)c1)c1c(O)c2ccccc2[nH]c1=O` gave KCNQ2 enhance 0.67 and KCNQ2 block inactive.
`CCOC(=O)c1c(C)n(-c2ccc(C)cc2)c2ccc(OCC(O)CNCCCO)cc12` (stereo not drawn) gave KCNQ2 enhance -10.9, KCNQ2 block -10.9*, KCNQ2 block conf inactive, KCNQ1 spec inactive and CHO parental ctr inactive.
For Cc1ccc(C(=O)NNS(=O)(=O)c2ccc(F)cc2)cc1 the results were KCNQ2 block inactive.
For COc1cccc(CN2CCNC(=O)C2CC(=O)N(C)C2CCOCC2)c1OC (stereo not drawn) the results were KCNQ2 enhance 0.37 and KCNQ2 block inactive.
Screening COc1ccc(CCNC(=O)C2CCCN2C(=O)Nc2ccc(F)cc2)cc1OC (stereo not drawn) returned KCNQ2 block inactive.
`Cc1cccc(Oc2cc(NC(=O)c3ccccc3)cc([N+](=O)[O-])c2)c1` gave KCNQ2 enhance -7.32, KCNQ2 block -7.32*, KCNQ2 block conf inactive, KCNQ1 spec inactive and CHO parental ctr inactive.
For CC(OC(=O)c1nc(-c2ccccc2)n(-c2ccccc2)n1)C(=O)Nc1cc(Cl)cc(Cl)c1 (stereo not drawn) the results were KCNQ2 enhance -6.86, KCNQ2 block -6.86*, KCNQ2 block conf inactive, KCNQ1 spec inactive and CHO parental ctr inactive.
C/C(=N\Nc1ccc([N+](=O)[O-])cc1)c1ccc(N)cc1 was read as KCNQ2 block inactive.
For O=C(NCC1CCCN1S(=O)(=O)c1cccs1)C(=O)Nc1ccc(F)cc1F (stereo not drawn) the results were KCNQ2 block inactive.
For COc1cc2c(cc1OC)C(C)N(C(=O)c1cc3c(s1)-c1c(C)cccc1OC3)CC2 (stereo not drawn) the results were KCNQ2 enhance -6.68, KCNQ2 block -6.68*, KCNQ2 block conf -36.5%*, KCNQ1 spec inactive, CHO parental ctr inactive and KCNQ2 patch conf active.
CC(C)N(C)Cc1nnnn1CC(=O)N(C)Cc1cccc(Cl)c1 was read as KCNQ2 block inactive.
`COC(=O)C1C2CCC(C2)C1C(=O)OCC(=O)c1ccccc1` (stereo not drawn) gave KCNQ2 block inactive.
Screening COc1cc2c(cc1OC)C(C)N(C(=O)c1cc3c(s1)-c1ccccc1OC3)CC2 (stereo not drawn) returned KCNQ2 enhance -8.44, KCNQ2 block -8.44*, KCNQ2 block conf inactive, KCNQ1 spec inactive and CHO parental ctr inactive.
For C/C(=N\OCC(=O)NC12CC3CC(CC(C3)C1)C2)c1cc2ccccc2o1 the results were KCNQ2 enhance -6.8, KCNQ2 block -6.8*, KCNQ2 block conf -38.5%*, KCNQ1 spec -37.0%*, CHO parental ctr -27.0%* and KCNQ2 patch conf inactive.
For COc1ccc(CCNC(=O)CSc2nnc(-c3ccccc3)c3ccccc23)cc1OC the results were KCNQ2 block inactive.
COCCN1C(=O)N(c2cccc(C)c2)C(=O)C1CC(=O)Nc1ccc(OC)cc1 (stereo not drawn) was read as KCNQ2 block inactive.
CCOC(=O)C1CCN(C(=O)c2cc(COc3ccc(OC)c4ccccc34)on2)CC1 was read as KCNQ2 block inactive.
Screening CN1CCN(CCCN2c3ccccc3Sc3ccc(C(F)(F)F)cc32)CC1 returned KCNQ2 enhance -8.12, KCNQ2 block -8.12*, KCNQ2 block conf -34.0%*, KCNQ1 spec inactive, CHO parental ctr inactive and KCNQ2 patch conf inactive.
For CC(=O)N(CCC(Cc1ccccc1)c1ccc2c(c1)OCO2)Cc1ccccc1F (stereo not drawn) the results were KCNQ2 enhance -7.16, KCNQ2 block -7.16*, KCNQ2 block conf -35.0%*, KCNQ1 spec inactive, CHO parental ctr inactive and KCNQ2 patch conf inactive.
For Cc1ccc(Cn2ccc(O)c(Cc3ccccc3)c2=O)cc1 the results were KCNQ2 block inactive.
`CN(C)c1cc(N/N=C/c2ccc(Cl)cc2)nc(N(C)C)n1` gave KCNQ2 enhance -8.56, KCNQ2 block -8.56*, KCNQ2 block conf inactive, KCNQ1 spec inactive and CHO parental ctr inactive.
For CCn1cc(Cl)c(C(=O)NNC(=O)CCn2ccc([N+](=O)[O-])n2)n1 the results were KCNQ2 block inactive.
`Cc1cc(CN2CCN(CCC#N)CC2)c(O)c(C2(C)CCCCC2)c1` gave KCNQ2 enhance -7.38, KCNQ2 block -7.38*, KCNQ2 block conf inactive, KCNQ1 spec inactive and CHO parental ctr inactive.
For COC(=O)[C@]1(Cc2ccccc2)N[C@H](c2ccc(-c3ccc(F)cc3)cc2)[C@@H]2C(=O)N(C)C(=O)[C@@H]21 the results were KCNQ2 block inactive.

Screening results: PubChem BioAssay, Johns Hopkins Ion Channel Center
